# Measured values from the supplement of paper PMC4022240.
# ± gives the standard deviation.
# T1: HaloTag-ATRX ADD domain (163-292)
# T1 chain: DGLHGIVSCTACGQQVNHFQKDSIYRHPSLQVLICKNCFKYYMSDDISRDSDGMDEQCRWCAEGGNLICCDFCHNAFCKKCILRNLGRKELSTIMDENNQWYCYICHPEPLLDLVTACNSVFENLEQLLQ
# Experiments:
# Test in all cases: peptide microarray binding signal (635 nm), min-max normalized on array (fraction of array maximum); higher = stronger binding
# Details in all cases: peptide region: H3 5-17
# [1] = molecular target: T1, HaloTag-ATRX ADD domain (163-292)
# Procedure, shortened: (§1)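 Arrays carried histone 13-mer peptide–cellulose conjugates printed in triplicate on nitrocellulose alongside a Cy3 tracer. After overnight blocking at 4°C, they were incubated for 1 h at 4°C with biotin-labelled HaloTag reader fusions (10 nM to 1 μM) plus streptavidin-Alexa Fluor 647, or with rabbit histone antibodies (1:10,000 to 1:2,000) plus anti-rabbit Alexa 647. Scanning on an Axon GenePix 4000B used 635 nm for signal and 532 nm for misprints. The binding signal reported is each triplicate's mean spot intensity after per-library min-max scaling.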
# [2] = molecular target: HaloTag-ING2 PHD (mouse Ing2 200-280)
# Procedure, shortened: as §1
# [3] = molecular target: anti-H3K4me3 antibody ab8580
# Procedure, shortened: as §1
# [4] = molecular target: anti-H3K9me3 antibody ab8898
# Procedure, shortened: as §1
# [5] = peptide modifications: H3R8cit H3K9me2, binder concentration: 1:2,000 dilution
# [6] = peptide modifications: H3R8cit H3K9me2, binder concentration: 1:10,000 dilution
# [7] = peptide modifications: H3R8me2a H3K9me2, binder concentration: 1:2,000 dilution
# [8] = peptide modifications: H3R8me2a H3K9me2, binder concentration: 1:10,000 dilution
# [9] = peptide modifications: H3R8cit H3K9me3, binder concentration: 1:2,000 dilution
# [10] = peptide modifications: H3R8cit H3K9me3, binder concentration: 1:10,000 dilution
# [11] = peptide modifications: H3R8me2a H3K9me3, binder concentration: 1:2,000 dilution
# [12] = peptide modifications: H3R8me2a H3K9me3, binder concentration: 1:10,000 dilution
# [13] = peptide modifications: H3R8me2a H3K9ac, binder concentration: 1:2,000 dilution
# [14] = peptide modifications: H3R8me2a H3K9ac, binder concentration: 1:10,000 dilution
binder,measurement,setting,value
QTARKSTGGKAPR [H3 5-17 Q T A Rcit Kme2 S T G G K A P R],peptide microarray binding signal,"[1]; peptide modifications: H3R8cit H3K9me2, binder concentration: 50 nM",0.0094 ± 0.00026
same,peptide microarray binding signal,"[1]; peptide modifications: H3R8cit H3K9me2, binder concentration: 500 nM",0.0211 ± 0.0019
same,peptide microarray binding signal,"[2]; peptide modifications: H3R8cit H3K9me2, binder concentration: 10 nM",0.0388 ± 0.00083
same,peptide microarray binding signal,"[2]; peptide modifications: H3R8cit H3K9me2, binder concentration: 100 nM",0.0648 ± 0.0026
same,peptide microarray binding signal,[3]; [5],0.016 ± 0.0013
same,peptide microarray binding signal,[3]; [6],0.0193 ± 0.00081
same,peptide microarray binding signal,[4]; [5],0.271 ± 0.036
same,peptide microarray binding signal,[4]; [6],0.197 ± 0.037
QTARKSTGGKAPR [H3 5-17 Q T A Rme2a Kme2 S T G G K A P R],peptide microarray binding signal,"[1]; peptide modifications: H3R8me2a H3K9me2, binder concentration: 50 nM",0.007555 ± 2.4e-05
same,peptide microarray binding signal,"[1]; peptide modifications: H3R8me2a H3K9me2, binder concentration: 500 nM",0.0185 ± 0.0016
same,peptide microarray binding signal,"[2]; peptide modifications: H3R8me2a H3K9me2, binder concentration: 10 nM",0.0456 ± 0.0053
same,peptide microarray binding signal,"[2]; peptide modifications: H3R8me2a H3K9me2, binder concentration: 100 nM",0.0526 ± 0.0031
same,peptide microarray binding signal,[3]; [7],0.032 ± 0.0036
same,peptide microarray binding signal,[3]; [8],0.0252 ± 0.0039
same,peptide microarray binding signal,[4]; [7],0.185 ± 0.023
same,peptide microarray binding signal,[4]; [8],0.104 ± 0.0059
QTARKSTGGKAPR [H3 5-17 Q T A Rcit Kme3 S T G G K A P R],peptide microarray binding signal,"[1]; peptide modifications: H3R8cit H3K9me3, binder concentration: 50 nM",0.0148 ± 0.00057
same,peptide microarray binding signal,"[1]; peptide modifications: H3R8cit H3K9me3, binder concentration: 500 nM",0.036 ± 0.002
same,peptide microarray binding signal,"[2]; peptide modifications: H3R8cit H3K9me3, binder concentration: 10 nM",0.0937 ± 0.0048
same,peptide microarray binding signal,"[2]; peptide modifications: H3R8cit H3K9me3, binder concentration: 100 nM",0.102 ± 0.013
same,peptide microarray binding signal,[3]; [9],0.453 ± 0.025
same,peptide microarray binding signal,[3]; [10],0.334 ± 0.09
same,peptide microarray binding signal,[4]; [9],1 ± 0.068
same,peptide microarray binding signal,[4]; [10],0.952 ± 0.059
QTARKSTGGKAPR [H3 5-17 Q T A Rme2a Kme3 S T G G K A P R],peptide microarray binding signal,"[1]; peptide modifications: H3R8me2a H3K9me3, binder concentration: 50 nM",0.00527 ± 0.0012
same,peptide microarray binding signal,"[1]; peptide modifications: H3R8me2a H3K9me3, binder concentration: 500 nM",0.0107 ± 0.0015
same,peptide microarray binding signal,"[2]; peptide modifications: H3R8me2a H3K9me3, binder concentration: 10 nM",0.0164 ± 0.0009
same,peptide microarray binding signal,"[2]; peptide modifications: H3R8me2a H3K9me3, binder concentration: 100 nM",0.019 ± 0.0012
same,peptide microarray binding signal,[3]; [11],0.0361 ± 0.011
same,peptide microarray binding signal,[3]; [12],0.0283 ± 0.011
same,peptide microarray binding signal,[4]; [11],0.208 ± 0.075
same,peptide microarray binding signal,[4]; [12],0.208 ± 0.025
QTARKSTGGKAPR [H3 5-17 Q T A Rme2a Kac S T G G K A P R],peptide microarray binding signal,"[1]; peptide modifications: H3R8me2a H3K9ac, binder concentration: 50 nM",0.00423 ± 6.5e-05
same,peptide microarray binding signal,"[1]; peptide modifications: H3R8me2a H3K9ac, binder concentration: 500 nM",0.003 ± 4.1e-05
same,peptide microarray binding signal,"[2]; peptide modifications: H3R8me2a H3K9ac, binder concentration: 10 nM",0.00651
same,peptide microarray binding signal,"[2]; peptide modifications: H3R8me2a H3K9ac, binder concentration: 100 nM",0.00765 ± 0.00019
same,peptide microarray binding signal,[3]; [13],0.00208 ± 6e-05
same,peptide microarray binding signal,[3]; [14],0.00217 ± 5.2e-05
same,peptide microarray binding signal,[4]; [13],0.00403 ± 0.00054
same,peptide microarray binding signal,[4]; [14],0.00427 ± 9.8e-05
